# Assay results reported in article PMC11062922 (Nature Chemical Biology, 2023).
# Where two headings read alike, the source gives them in different places.
# Tests used:
# Details in all cases: read-out: apparent Kd, n = 1
# LATS1 = tested on: LATS1
# MAP2K2 = tested on: MAP2K2
# MAP2K6 = tested on: MAP2K6
# [1] = compound concentrations:100 nM and 1000 nM (sheet 'Lestaurtinib' of Supplementary Table 1),run:Lestaurtinib_02802_R2,Plate:MR029
# [2] = compound concentrations:100 nM and 1000 nM (sheet 'Lestaurtinib' of Supplementary Table 1),run:Lestaurtinib_02896_R2,Plate:MR030
# [3] = compound concentrations:100 nM and 1000 nM (sheet 'Lestaurtinib' of Supplementary Table 1),run:Lestaurtinib_03172_R3,Plate:MR031
# [4] = compound concentrations:100 nM and 1000 nM (sheet 'Lestaurtinib' of Supplementary Table 1),run:Lestaurtinib_03260_R2,Plate:MR033
# [5] = compound concentrations:100 nM and 1000 nM (sheet 'Lestaurtinib' of Supplementary Table 1),run:Lestaurtinib_02339_R2,Plate:MR001
# [6] = compound concentrations:100 nM and 1000 nM (sheet 'Lestaurtinib' of Supplementary Table 1),run:Lestaurtinib_02339_R3,Plate:MR001
# [7] = compound concentrations:100 nM and 1000 nM (sheet 'Lestaurtinib' of Supplementary Table 1),run:Lestaurtinib_02364_R2,Plate:MR002
# [8] = compound concentrations:100 nM and 1000 nM (sheet 'Lestaurtinib' of Supplementary Table 1),run:Lestaurtinib_02367_R1,Plate:MR003
# [9] = compound concentrations:100 nM and 1000 nM (sheet 'Lestaurtinib' of Supplementary Table 1),run:Lestaurtinib_02367_R2,Plate:MR003
substance,measurement,setting,value
Lestaurtinib,potency estimated from few doses,"LATS1; compound concentrations:100 nM and 1000 nM (sheet 'Lestaurtinib' of Supplementary Table 1),run:Lestaurtinib_02795_R3,Plate:MR022",46.9 nM
same,potency estimated from few doses,"LATS1; compound concentrations:100 nM and 1000 nM (sheet 'Lestaurtinib' of Supplementary Table 1),run:Lestaurtinib_02802_R1,Plate:MR029",38.6 nM
same,potency estimated from few doses,LATS1; [1],26 nM
same,potency estimated from few doses,"LATS1; compound concentrations:100 nM and 1000 nM (sheet 'Lestaurtinib' of Supplementary Table 1),run:Lestaurtinib_02896_R1,Plate:MR030",15.1 nM
same,potency estimated from few doses,LATS1; [2],27.9 nM
same,potency estimated from few doses,"LATS1; compound concentrations:100 nM and 1000 nM (sheet 'Lestaurtinib' of Supplementary Table 1),run:Lestaurtinib_03172_R1,Plate:MR031",40.9 nM
same,potency estimated from few doses,"LATS1; compound concentrations:100 nM and 1000 nM (sheet 'Lestaurtinib' of Supplementary Table 1),run:Lestaurtinib_03172_R2,Plate:MR031",32.7 nM
same,potency estimated from few doses,LATS1; [3],30.1 nM
same,potency estimated from few doses,"LATS1; compound concentrations:100 nM and 1000 nM (sheet 'Lestaurtinib' of Supplementary Table 1),run:Lestaurtinib_03252_R1,Plate:MR032",41.1 nM
same,potency estimated from few doses,LATS1; [4],66 nM
same,potency estimated from few doses,"LATS1; compound concentrations:100 nM and 1000 nM (sheet 'Lestaurtinib' of Supplementary Table 1),run:Lestaurtinib_03260_R3,Plate:MR033",57.8 nM
same,potency estimated from few doses,"MAP2K2; compound concentrations:100 nM and 1000 nM (sheet 'Lestaurtinib' of Supplementary Table 1),run:Lestaurtinib_02339_R1,Plate:MR001",1930 nM
same,potency estimated from few doses,MAP2K2; [5],822 nM
same,potency estimated from few doses,MAP2K2; [6],836 nM
same,potency estimated from few doses,"MAP2K2; compound concentrations:100 nM and 1000 nM (sheet 'Lestaurtinib' of Supplementary Table 1),run:Lestaurtinib_02364_R1,Plate:MR002",1210 nM
same,potency estimated from few doses,MAP2K2; [7],1670 nM
same,potency estimated from few doses,MAP2K2; [8],557 nM
same,potency estimated from few doses,MAP2K2; [9],665 nM
same,potency estimated from few doses,"MAP2K2; compound concentrations:100 nM and 1000 nM (sheet 'Lestaurtinib' of Supplementary Table 1),run:Lestaurtinib_02367_R3,Plate:MR003",2220 nM
same,potency estimated from few doses,"MAP2K2; compound concentrations:100 nM and 1000 nM (sheet 'Lestaurtinib' of Supplementary Table 1),run:Lestaurtinib_02407_R1,Plate:MR005",96.3 nM
same,potency estimated from few doses,"MAP2K2; compound concentrations:100 nM and 1000 nM (sheet 'Lestaurtinib' of Supplementary Table 1),run:Lestaurtinib_02407_R2,Plate:MR005",143 nM
same,potency estimated from few doses,"MAP2K2; compound concentrations:100 nM and 1000 nM (sheet 'Lestaurtinib' of Supplementary Table 1),run:Lestaurtinib_02407_R3,Plate:MR005",794 nM
same,potency estimated from few doses,"MAP2K2; compound concentrations:100 nM and 1000 nM (sheet 'Lestaurtinib' of Supplementary Table 1),run:Lestaurtinib_02422_R3,Plate:MR006",1800 nM
same,potency estimated from few doses,"MAP2K2; compound concentrations:100 nM and 1000 nM (sheet 'Lestaurtinib' of Supplementary Table 1),run:Lestaurtinib_02437_R1,Plate:MR007",159 nM
same,potency estimated from few doses,"MAP2K2; compound concentrations:100 nM and 1000 nM (sheet 'Lestaurtinib' of Supplementary Table 1),run:Lestaurtinib_02437_R2,Plate:MR007",1370 nM
same,potency estimated from few doses,"MAP2K2; compound concentrations:100 nM and 1000 nM (sheet 'Lestaurtinib' of Supplementary Table 1),run:Lestaurtinib_02437_R3,Plate:MR007",98.9 nM
same,potency estimated from few doses,"MAP2K2; compound concentrations:100 nM and 1000 nM (sheet 'Lestaurtinib' of Supplementary Table 1),run:Lestaurtinib_02438_R1,Plate:MR008",1800 nM
same,potency estimated from few doses,"MAP2K2; compound concentrations:100 nM and 1000 nM (sheet 'Lestaurtinib' of Supplementary Table 1),run:Lestaurtinib_02438_R2,Plate:MR008",876 nM
same,potency estimated from few doses,"MAP2K2; compound concentrations:100 nM and 1000 nM (sheet 'Lestaurtinib' of Supplementary Table 1),run:Lestaurtinib_02438_R3,Plate:MR008",745 nM
same,potency estimated from few doses,"MAP2K2; compound concentrations:100 nM and 1000 nM (sheet 'Lestaurtinib' of Supplementary Table 1),run:Lestaurtinib_02443_R2,Plate:MR009",782 nM
same,potency estimated from few doses,"MAP2K2; compound concentrations:100 nM and 1000 nM (sheet 'Lestaurtinib' of Supplementary Table 1),run:Lestaurtinib_02443_R3,Plate:MR009",924 nM
same,potency estimated from few doses,"MAP2K2; compound concentrations:100 nM and 1000 nM (sheet 'Lestaurtinib' of Supplementary Table 1),run:Lestaurtinib_02473_R1,Plate:MR010",838 nM
same,potency estimated from few doses,"MAP2K2; compound concentrations:100 nM and 1000 nM (sheet 'Lestaurtinib' of Supplementary Table 1),run:Lestaurtinib_02482_R1,Plate:MR011",1400 nM
same,potency estimated from few doses,"MAP2K2; compound concentrations:100 nM and 1000 nM (sheet 'Lestaurtinib' of Supplementary Table 1),run:Lestaurtinib_02482_R2,Plate:MR011",1360 nM
same,potency estimated from few doses,"MAP2K2; compound concentrations:100 nM and 1000 nM (sheet 'Lestaurtinib' of Supplementary Table 1),run:Lestaurtinib_02482_R3,Plate:MR011",1300 nM
same,potency estimated from few doses,"MAP2K2; compound concentrations:100 nM and 1000 nM (sheet 'Lestaurtinib' of Supplementary Table 1),run:Lestaurtinib_02487_R3,Plate:MR012",1300 nM
same,potency estimated from few doses,"MAP2K2; compound concentrations:100 nM and 1000 nM (sheet 'Lestaurtinib' of Supplementary Table 1),run:Lestaurtinib_02496_R3,Plate:MR013",1430 nM
same,potency estimated from few doses,"MAP2K2; compound concentrations:100 nM and 1000 nM (sheet 'Lestaurtinib' of Supplementary Table 1),run:Lestaurtinib_02566_R2,Plate:MR014",1240 nM
same,potency estimated from few doses,"MAP2K2; compound concentrations:100 nM and 1000 nM (sheet 'Lestaurtinib' of Supplementary Table 1),run:Lestaurtinib_02566_R3,Plate:MR014",835 nM
same,potency estimated from few doses,"MAP2K2; compound concentrations:100 nM and 1000 nM (sheet 'Lestaurtinib' of Supplementary Table 1),run:Lestaurtinib_02572_R1,Plate:MR015",1370 nM
same,potency estimated from few doses,"MAP2K2; compound concentrations:100 nM and 1000 nM (sheet 'Lestaurtinib' of Supplementary Table 1),run:Lestaurtinib_02577_R1,Plate:MR016",1370 nM
same,potency estimated from few doses,"MAP2K2; compound concentrations:100 nM and 1000 nM (sheet 'Lestaurtinib' of Supplementary Table 1),run:Lestaurtinib_02577_R2,Plate:MR016",883 nM
same,potency estimated from few doses,"MAP2K2; compound concentrations:100 nM and 1000 nM (sheet 'Lestaurtinib' of Supplementary Table 1),run:Lestaurtinib_02577_R3,Plate:MR016",852 nM
same,potency estimated from few doses,"MAP2K2; compound concentrations:100 nM and 1000 nM (sheet 'Lestaurtinib' of Supplementary Table 1),run:Lestaurtinib_02584_R3,Plate:MR017",1580 nM
same,potency estimated from few doses,"MAP2K2; compound concentrations:100 nM and 1000 nM (sheet 'Lestaurtinib' of Supplementary Table 1),run:Lestaurtinib_02601_R1,Plate:MR018",728 nM
same,potency estimated from few doses,"MAP2K2; compound concentrations:100 nM and 1000 nM (sheet 'Lestaurtinib' of Supplementary Table 1),run:Lestaurtinib_02606_R1,Plate:MR019",691 nM
same,potency estimated from few doses,"MAP2K2; compound concentrations:100 nM and 1000 nM (sheet 'Lestaurtinib' of Supplementary Table 1),run:Lestaurtinib_02606_R3,Plate:MR019",1150 nM
same,potency estimated from few doses,"MAP2K2; compound concentrations:100 nM and 1000 nM (sheet 'Lestaurtinib' of Supplementary Table 1),run:Lestaurtinib_02624_R1,Plate:MR020",976 nM
same,potency estimated from few doses,"MAP2K2; compound concentrations:100 nM and 1000 nM (sheet 'Lestaurtinib' of Supplementary Table 1),run:Lestaurtinib_02624_R2,Plate:MR020",1760 nM
same,potency estimated from few doses,"MAP2K2; compound concentrations:100 nM and 1000 nM (sheet 'Lestaurtinib' of Supplementary Table 1),run:Lestaurtinib_02624_R3,Plate:MR020",1490 nM
same,potency estimated from few doses,"MAP2K2; compound concentrations:100 nM and 1000 nM (sheet 'Lestaurtinib' of Supplementary Table 1),run:Lestaurtinib_02724_R1,Plate:MR021",1320 nM
same,potency estimated from few doses,"MAP2K2; compound concentrations:100 nM and 1000 nM (sheet 'Lestaurtinib' of Supplementary Table 1),run:Lestaurtinib_02724_R2,Plate:MR021",1510 nM
same,potency estimated from few doses,"MAP2K2; compound concentrations:100 nM and 1000 nM (sheet 'Lestaurtinib' of Supplementary Table 1),run:Lestaurtinib_02741_R3,Plate:MR023",875 nM
same,potency estimated from few doses,"MAP2K2; compound concentrations:100 nM and 1000 nM (sheet 'Lestaurtinib' of Supplementary Table 1),run:Lestaurtinib_02748_R2,Plate:MR024",1490 nM
same,potency estimated from few doses,"MAP2K2; compound concentrations:100 nM and 1000 nM (sheet 'Lestaurtinib' of Supplementary Table 1),run:Lestaurtinib_02752_R1,Plate:MR025",842 nM
same,potency estimated from few doses,"MAP2K2; compound concentrations:100 nM and 1000 nM (sheet 'Lestaurtinib' of Supplementary Table 1),run:Lestaurtinib_02752_R2,Plate:MR025",925 nM
same,potency estimated from few doses,"MAP2K2; compound concentrations:100 nM and 1000 nM (sheet 'Lestaurtinib' of Supplementary Table 1),run:Lestaurtinib_02752_R3,Plate:MR025",1310 nM
same,potency estimated from few doses,"MAP2K2; compound concentrations:100 nM and 1000 nM (sheet 'Lestaurtinib' of Supplementary Table 1),run:Lestaurtinib_02765_R1,Plate:MR026",722 nM
same,potency estimated from few doses,"MAP2K2; compound concentrations:100 nM and 1000 nM (sheet 'Lestaurtinib' of Supplementary Table 1),run:Lestaurtinib_02766_R2,Plate:MR027",959 nM
same,potency estimated from few doses,"MAP2K2; compound concentrations:100 nM and 1000 nM (sheet 'Lestaurtinib' of Supplementary Table 1),run:Lestaurtinib_02766_R3,Plate:MR027",1320 nM
same,potency estimated from few doses,"MAP2K2; compound concentrations:100 nM and 1000 nM (sheet 'Lestaurtinib' of Supplementary Table 1),run:Lestaurtinib_02768_R1,Plate:MR028",1590 nM
same,potency estimated from few doses,"MAP2K2; compound concentrations:100 nM and 1000 nM (sheet 'Lestaurtinib' of Supplementary Table 1),run:Lestaurtinib_02795_R1,Plate:MR022",925 nM
same,potency estimated from few doses,"MAP2K2; compound concentrations:100 nM and 1000 nM (sheet 'Lestaurtinib' of Supplementary Table 1),run:Lestaurtinib_02795_R2,Plate:MR022",722 nM
same,potency estimated from few doses,MAP2K2; [1],958 nM
same,potency estimated from few doses,"MAP2K2; compound concentrations:100 nM and 1000 nM (sheet 'Lestaurtinib' of Supplementary Table 1),run:Lestaurtinib_02802_R3,Plate:MR029",1490 nM
same,potency estimated from few doses,MAP2K2; [2],744 nM
same,potency estimated from few doses,"MAP2K2; compound concentrations:100 nM and 1000 nM (sheet 'Lestaurtinib' of Supplementary Table 1),run:Lestaurtinib_02896_R3,Plate:MR030",804 nM
same,potency estimated from few doses,MAP2K2; [3],475 nM
same,potency estimated from few doses,"MAP2K2; compound concentrations:100 nM and 1000 nM (sheet 'Lestaurtinib' of Supplementary Table 1),run:Lestaurtinib_03252_R2,Plate:MR032",790 nM
same,potency estimated from few doses,MAP2K2; [4],1600 nM
same,potency estimated from few doses,MAP2K6; [5],162 nM
same,potency estimated from few doses,MAP2K6; [6],96.9 nM
same,potency estimated from few doses,MAP2K6; [7],135 nM
same,potency estimated from few doses,MAP2K6; [8],158 nM
same,potency estimated from few doses,MAP2K6; [9],190 nM
